The target in assay [1] is Mitogen-activated protein kinase 7 (Homo sapiens) (UniProt Q13164). The assay can be described thus: ERK5 transactivation activators in reporter cells, primary screen, cell-based, HTS (AID 1508626).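 Further: luciferase driven by Gal4-ERK5 fusion binding five Gal4 sites before minimal TATA.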 The settings on record: HeLa Gal4-ERK5 transactivation, 18 h, at 5 µM, stronger effect = higher value.
A short description of assay [2]: mitochondrial permeability transition inhibitors (AID 1580; call rule not given here). The conditions noted are these: isolated mitochondria, permeability transition inhibition.
Assay [3] can be described thus: polyglutamine-triggered caspase-3 activation inhibitors, cell-based (AID 1583). The conditions noted are these: polyglutamine-induced caspase-3 activation, cell assay; stronger effect = higher value;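 tested at 10 µM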.
Assay [4] in a line: suppressors of polyQ aggregation in yeast, 75Q-TubU reporter (AID 1593). The conditions noted are these: Yeast 75Q polyglutamine aggregation reporter.
A short description of assay [5]: rescue of polyQ-huntingtin neuronal dysfunction in worms, whole organism, C. elegans mechanosensory neurons, N-terminal huntingtin (AID 1599). The conditions noted are these: touch response, stronger effect = higher value.
Assay [6] can be described thus: inhibitors of mitochondrial cytochrome c release, biochemical, purified mitochondria (AID 1603).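 Further: mouse liver mitochondria challenged with calcium chloride; signal normalized to the plate average as 100%.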 The settings on record: stronger effect = lower value.
The nature of assay [7]: inhibitors of polyQ protein aggregation (AID 1604). The conditions noted are these: polyglutamine-induced protein aggregation inhibition assay; stronger effect = higher value; tested at 2.5 µM.
Assay [8] is described as follows: enhancers of glutamate uptake in motor neurons, MN-1 cell line (AID 1612).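 Further: tested at 1 µM final; 0% = mean of DMSO vehicle wells on each plate; positive means more glutamate uptake than control and negative means less.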 The settings on record: MN-1 motor neuron cells, stronger effect = higher value.
Assay [9] in a line: suppressors of polyglutamine aggregation in yeast, 75Q-TubH (AID 1616). The conditions noted are these: S. cerevisiae 75Q-TubH polyglutamine aggregation suppression; stronger effect = higher value.
A short description of assay [10]: liver-stage malaria parasite growth inhibition, primary screen, cell-based, HepG2, luciferase luminescence, HepG2 viability (AID 624349; in the data active means parasite load remaining mostly below about 12%, no sharp cut-off; inactive means mostly above about 10%;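 further: 100% = mean of DMSO negative control wells on the same plate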). The settings on record: P. berghei liver stage in HepG2, luciferase luminescence, concentration not given here; parasite load remaining: stronger effect = lower value; viability: measured here: HepG2 viability without parasites.

Where a name gives a salt, the structure may show the parent alone. Results filed as inconclusive are left out. For some of these results: Entries with a potency or affinity are not part of this list. The source made the active and inactive calls.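 How the source made its calls, unless noted: active means luciferase signal above three times the same-plate solvent-only control wells; inactive means the rest.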 Peptide text beside a SMILES is read from it. * marks the point of attachment. Tfa = O=C(C(F)(F)F)*

What is called EC50 is the midpoint of the concentration-response curve. A word on the inhibition: it is how much of the control response was suppressed. A word on the viability: it is the share of living cells, or the viability signal relative to a control.

Mitogen-activated protein kinase 7 (Homo sapiens), sequence (Q13164 whole entry, looked up, the tested form may be a part): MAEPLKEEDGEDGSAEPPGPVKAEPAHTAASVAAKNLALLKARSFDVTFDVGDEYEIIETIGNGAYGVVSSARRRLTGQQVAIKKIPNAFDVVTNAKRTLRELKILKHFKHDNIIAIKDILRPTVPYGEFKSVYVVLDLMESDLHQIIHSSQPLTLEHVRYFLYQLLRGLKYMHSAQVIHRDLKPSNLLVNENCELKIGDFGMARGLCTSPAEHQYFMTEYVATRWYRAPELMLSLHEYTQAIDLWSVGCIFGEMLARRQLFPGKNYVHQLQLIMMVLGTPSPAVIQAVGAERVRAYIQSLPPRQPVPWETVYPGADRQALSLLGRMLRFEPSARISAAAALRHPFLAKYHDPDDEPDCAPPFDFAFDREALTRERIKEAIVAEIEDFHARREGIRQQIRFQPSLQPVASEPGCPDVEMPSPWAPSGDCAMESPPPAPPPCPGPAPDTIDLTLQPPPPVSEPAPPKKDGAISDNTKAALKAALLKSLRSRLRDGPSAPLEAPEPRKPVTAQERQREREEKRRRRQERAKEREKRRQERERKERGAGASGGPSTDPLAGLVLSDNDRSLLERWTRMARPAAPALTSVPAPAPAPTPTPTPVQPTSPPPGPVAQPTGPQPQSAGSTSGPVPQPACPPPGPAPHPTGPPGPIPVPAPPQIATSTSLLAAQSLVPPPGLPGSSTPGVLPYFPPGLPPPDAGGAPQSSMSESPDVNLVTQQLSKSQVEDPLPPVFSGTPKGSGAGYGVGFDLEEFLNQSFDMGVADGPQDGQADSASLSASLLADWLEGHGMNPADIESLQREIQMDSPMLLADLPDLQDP

Regarding `CC1=C2[C@@H]([C@H](C)CC[C@H]2/C=C(\C)C(=O)O)[C@H](O)C1`, the luciferase signal in [1] was 24 AU (inactive). The same measure, in the same setting: to `CNS(=O)(=O)c1ccc(NC(=O)c2ccccc2C(=O)O)cc1` belongs 28 AU (inactive); to `NC(=O)CCCCC(S)CCS` (stereo not given), 32 AU (inactive).

Turning to `Nc1ncnc2c1ncn2[C@H]1C[C@H](O)[C@@H](CO)O1`, the luciferase signal in assay [1] is 136 AU (inactive).

On to `CC(=O)O[C@H]1CC[C@]2(C)[C@H]3CC=C4[C@@H]5CC(C)(C)CC[C@]5(C)CC[C@@]4(C)[C@]3(C)CC[C@H]2C1(C)C`, for which the luciferase signal in [1] is 64 AU (inactive).

As for `C=C1CC[C@@]2(OC1)O[C@H]1C[C@H]3[C@@H]4CC=C5C[C@@H](O)C[C@@H](O)[C@]5(C)[C@H]4CC[C@]3(C)[C@H]1[C@@H]2C`, the luciferase signal in assay [1] was 84 AU (inactive). On the same count and under the same terms, to `CC1(C)CC2C1CC[C@]1(C)CCC3C(C(=O)O)CC(=O)O[C@@]32C1` (stereo not given in full) belongs 56 AU (inactive); to `CC(=O)O[C@H]1CC[C@]2(C)C3=C(CC[C@H]2C1(C)C)[C@@]1(C)CC[C@@H]([C@H](C)CCC=C(C)C)[C@]1(C)CC3`, 28 AU (inactive); to `COC(=O)/C=C/C(C)=C\C=C\C(C)=C\C=C\C=C(C)\C=C\C=C(C)\C=C\C(=O)O`, 64 AU (inactive).

Regarding `CC(C)c1c(O)ccc2c1CCC1[C@@](C)(CO)CCC[C@]21C` (stereo not given in full), the luciferase signal in assay [1] was 112 AU (inactive).

Take `C=CCSC[C@H](N)C(=O)O`: in assay [1], the luciferase signal was 44 AU (inactive).

Take `CC[C@H](C)[C@H](N)C(=O)N1CCC[C@H]1C(=O)N[C@H](C(=O)O)[C@@H](C)CC`: the luciferase signal in assay [1] is 120 AU (inactive).

With `COc1cc(-c2oc3cc(O)ccc3c(=O)c2O)ccc1O`, the luciferase signal in assay [1] was 92 AU (inactive). For `CC(C)CCC[C@@H](C)[C@H]1CC[C@H]2[C@@H]3C=CC4=CC(=O)CC[C@]4(C)[C@H]3CC[C@]12C`, the luciferase signal in assay [1] is 44 AU (inactive). Still for that read-out and setting: in the case of `COc1ccc(-c2coc3cc(OC(C)=O)cc(OC(C)=O)c3c2=O)cc1` it was 80 AU (inactive); in that of `OC[C@@H](O)C(O)[C@@H](O)CO` (stereo not given in full), 88 AU (inactive); in that of `CCCCCCCCCCCC[C@@H](C(=O)O)[C@H](C)C(=O)O`, 32 AU (inactive).

Turning to `CC(=O)Oc1ccc2c(c1)CC[C@@H]1[C@@H]2CC[C@]2(C)[C@@H](OC(C)=O)CC[C@@H]12`, the luciferase signal in [1] was 8 AU (inactive). Same read-out and setting: in the case of `CO/N=C(/C(=O)N[C@@H]1C(=O)N2C(C(=O)OCOC(=O)C(C)(C)C)=C(/C=C\c3scnc3C)CS[C@H]12)c1csc(N)n1` it was 132 AU (inactive); in that of `CO[C@H]1O[C@H](CO)C(O[C@@H]2OC(C(=O)O)[C@@H](O[C@H]3O[C@H](COS(=O)(=O)O)C(O[C@@H]4OC(C(=O)O)[C@@H](O[C@H]5O[C@H](CO)C(O[C@@H]6OC(C(=O)O)[C@@H](O[C@H]7O[C@H](COS(=O)(=O)O)C(O[C@@H]8OC(C(=O)O)=C[C@H](O)C8OS(=O)(=O)O)[C@H](O)[C@H]7NC(C)=O)[C@H](O)[C@H]6O)[C@H](O)[C@H]5NC(C)=O)[C@H](O)[C@H]4O)[C@H](O)[C@H]3NC(C)=O)[C@H](O)[C@H]2O)[C@H](O)[C@H]1NC(C)=O` (stereo not given in full), 100 AU (inactive); in that of `CC1C(=O)OC2CC34C5CC(C(C)(C)C)C36C(OC(=O)C6O)OC4(C(=O)O5)C21O` (stereo not given), 36 AU (inactive).

As to `C[C@H](CCC(=O)O)[C@H]1CC[C@H]2[C@@H]3CC[C@@H]4C[C@H](O)CC[C@]4(C)[C@H]3C=C[C@]12C`, the luciferase signal in assay [1] was 16 AU (inactive). The same measure, in the same setting: in the case of `CC(C)=CCC[C@@H](C)[C@@H]1CC[C@]2(C)C3=C(CC[C@@]12C)[C@@]1(C)CC[C@H](O)C(C)(C)[C@@H]1CC3` it was 68 AU (inactive); in that of `CC(C)C(NC(=O)C(Cc1ccc(O)cc1)NC(=O)C(NC(=O)C(F)(F)F)C(C)C)C(=O)O` (stereo not drawn) (Tfa-Val-Tyr-Val-OH; configuration not given here), 64 AU (inactive). Still for that read-out and setting: in the case of `CC(=O)OCC(=O)[C@H]1CC[C@H]2[C@@H]3CC=C4C[C@@H](O)CC[C@]4(C)[C@H]3CC[C@]12C` it was 256 AU (active); in that of `CC1(C)O[C@H]2[C@H](O)C[C@](O)(C(N)=O)C[C@H]2O1`, 20 AU (inactive). On to `O=C(O)C(O)C(O)(Cc1ccc(O)cc1)C(=O)O` (stereo not given), for which the luciferase signal in assay [1] was 16 AU (inactive). On the same count and under the same terms, to `COc1cc2c(cc1OC)C1Cc3ccc(OC)c(OC)c3CN1CC2` (stereo not given) belongs 52 AU (inactive). The same measure, in the same setting: in the case of `CC(=O)O[C@@H]1C=C[C@@]2(C)C(C[C@@H](OC(C)=O)[C@@]3(C)C4=CC(=O)O[C@@H](c5ccoc5)[C@]4(C)CCC23)C1(C)C` (stereo not given in full) it was 20 AU (inactive); in that of `C=CCCCCCCCCCCCC(O)CC(O)CO` (stereo not given), 220 AU (active); in that of `CC1=C2[C@H](/C=C(\C)C(=O)O)CC[C@@H](C)[C@H]2CC1`, 68 AU (inactive).

For `CC(=O)OCC(=O)[C@@]1(O)CCC2C3CC[C@@H]4C[C@H](O)CC[C@]4(C)C3C(=O)C[C@@]21C` (stereo not given in full), the luciferase signal in assay [1] is 112 AU (inactive).

For `CC(C)(O)[C@@H]1CC[C@](C)([C@H]2[C@@H](O)C[C@@]3(C)[C@@H]4C[C@H](O[C@@H]5O[C@H](CO)[C@@H](O)[C@H](O)[C@H]5O)[C@H]5C(C)(C)[C@@H](O[C@@H]6OC[C@@H](O)[C@H](O)[C@H]6O)CC[C@@]56C[C@@]46CC[C@]23C)O1`, in assay [1], the luciferase signal is 52 AU (inactive).

As to `O=c1c(O)c(-c2ccc(O)cc2)oc2ccccc12`, the luciferase signal in [1] is 76 AU (inactive).

In the case of `N[C@@H](C=O)[C@@H](O[C@@H]1O[C@H](C(=O)O)[C@@H](O)[C@H](O)[C@H]1O)[C@@H](O)[C@H](O)CO`, the luciferase signal in assay [1] was 20 AU (inactive).

`CC(C)CCC[C@@H](C)[C@H]1CC[C@H]2[C@@H]3C(=O)C=C4C[C@@H](O)CC[C@]4(C)[C@H]3CC[C@]12C`: the luciferase signal in assay [1] is 80 AU (inactive). Still for that read-out and setting: to `O[C@H]1[C@H](O)[C@@H](O)C2OC[C@H]1O2` belongs 60 AU (inactive). `CC1(C)CC[C@]2(C(=O)O)CC[C@]3(C)C(=CC[C@@H]4[C@@]5(C)CC[C@H](O)C(C)(C)[C@@H]5[C@H](O)C[C@]43C)[C@@H]2C1`: the luciferase signal in assay [1] was 84 AU (inactive). The same measure, in the same setting: in the case of `CO/N=C(/C(=O)N[C@@H]1C(=O)N2C(C(=O)OC(C)OC(C)=O)=C(COC(N)=O)CS[C@H]12)c1ccco1` (stereo not given in full) it was 120 AU (inactive). Still for that read-out and setting: in the case of `COC(=O)C[C@H]1C(C)(C)C(=O)[C@@H]2CC3=C4CC(=O)O[C@@H](c5ccoc5)[C@]4(C)CC[C@@H]3[C@@]1(C)C2=O` it was 32 AU (inactive); in that of `CC(=O)Oc1cc(C)c2c(c1C=O)Oc1c(c(C)c(OC(C)=O)c3c1C(OC(C)=O)OC3=O)OC2=O` (stereo not given), 172 AU (inactive); in that of `NCCC(=O)c1ccccc1N`, 88 AU (inactive). The same measure, in the same setting: in the case of `CC(C)CCC[C@@H](C)[C@H]1CC[C@H]2[C@@H]3CC[C@H]4C[C@H](O)CC[C@]4(C)[C@H]3CC[C@]12C` it was 140 AU (inactive); in that of `CC1(C)C[C@@H]2/C(CO)=C\C=C/[C@@](C)(O)CC[C@]21O`, 64 AU (inactive). Take `C/C1=C\CC(C)(C)/C=C/CC2(C)OC2CC1` (stereo not given): in assay [1], the luciferase signal is 64 AU (inactive). With `CC[C@@H](C(=O)C(C)[C@@H](O)[C@H](C)CCc1ccc(C)c(O)c1C(=O)O)C1OC(CC)(C2CC[C@](O)(CC)[C@H](C)O2)C[C@@H]1C` (stereo not given in full), in assay [2], the 50% effective concentration (EC50) was 100 nM (active). Also, the inhibition in assay [3] is 75.5%. Also, the score in [4] came out at 1. For the same compound, the rescue above control in [5] came to 0. In assay [6], the cytochrome c release ratio turned out to be 1. In [7], this compound gave an inhibition of aggregation of 74%. Moreover, the glutamate uptake change in assay [8] was -67.2%. In addition, the aggregation suppression score in assay [9] came to 0.948. Moreover, in assay [10], the parasite load remaining is -0.43% (inactive) and the viability is 84.4%.
